Assay outcomes: PubChem BioAssay, National Center for Advancing Translational Sciences (NCATS)
In the library only some 2.4% were active in any assay of this set; here they are far more common.
AmpC inh det = AmpC beta-lactamase inhibition, detergent assay | P00811 | purified AmpC, nitrocefin hydrolysis with detergent | Potency, µM (series often up to 28.7 µM), inactives show top-dose activity change, negative = inhibition | 71,000 tested, 0.09% active | AID 584; active = well fitted curve in the direction sought with a large enough effect; inconclusive = small, poorly fitted or top-dose-only effect; also: % is scaled to controls: 0 for no effect and ±100 for the full control effect
Target sequence (P00811 whole entry, looked up): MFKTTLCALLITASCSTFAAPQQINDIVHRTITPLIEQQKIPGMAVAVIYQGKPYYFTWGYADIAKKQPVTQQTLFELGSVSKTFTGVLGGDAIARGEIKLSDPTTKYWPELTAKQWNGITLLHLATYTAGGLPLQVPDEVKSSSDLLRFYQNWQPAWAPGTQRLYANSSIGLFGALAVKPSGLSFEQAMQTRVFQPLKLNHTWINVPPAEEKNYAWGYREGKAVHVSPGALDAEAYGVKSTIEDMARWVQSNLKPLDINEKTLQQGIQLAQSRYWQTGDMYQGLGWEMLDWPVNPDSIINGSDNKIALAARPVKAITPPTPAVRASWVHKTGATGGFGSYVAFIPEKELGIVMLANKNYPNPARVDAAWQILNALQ
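E. coli AmpC (5.3 nM) in 20 mM phosphate pH 7.0 with 0.01% Triton X-100, preincubated 15 min RT with compound; nitrocefin (2 uL of 800 uM stock) hydrolysis followed by 480 nm absorbance every 20 s over 4 min.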
Anthrax LT inh = anthrax lethal toxin internalization inhibition | Cells, anthrax lethal toxin internalization, FRET ratio (460/530) | Potency, µM (top dose mostly 40 µM), inactives show at the highest dose activity change, negative = inhibition, actives largely listed as inhibitors | 70,000 tested, 0.67% active; also: % is scaled to controls: 0 for no effect and ±100 for the full control effect; nearly all actives have a fitted effect of over 50% in size
SmPrx2 inh = Schistosoma mansoni Prx2 inhibition; S. mansoni Prx2 activity coupled to TGR/GSH (TGR is thioredoxin glutathione reductase), NADPH fluorescence loss, qHTS; AID 448; 65,000 tested, 0.07% active; Potency, µM
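Purified S. mansoni TGR and Prx2 in pH 7.4 phosphate buffer with EDTA and Tween-20 were preincubated with compounds for 15 min. Further NADPH/GSH was added, then a 2.5 mM H2O2 aliquot initiated turnover, followed kinetically by NADPH fluorescence.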
AmpC inh no det = AmpC beta-lactamase inhibition, detergent-free assay. 71,000 tested, 1.8% active. Potency, µM (titrated, usually from 28.7 µM), inactives show at the highest dose activity change, negative = inhibition. AmpC nitrocefin hydrolysis, absorbance 480 nm, no detergent; also: % of control where 0% means no effect
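AmpC, 20 mM phosphate pH 7.0; 15 min cpd preinc, RT; start with nitrocefin (800 uM stock); A480 kinetic read, 20 s intervals, 4 min. No-enzyme wells = negative control.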
* = called active by the depositor; i = inactive; ? = inconclusive; · = no result given; [ ] = another dose, or the depositor's remark. Unless noted, calls follow the shape of the full dose curve. Potency is read from the fitted curve at half-maximal effect.

SMILES	AmpC inh det	Anthrax LT inh	SmPrx2 inh	AmpC inh no det
O=C(O)[C@@H]1CCCN[C@H]1C(=O)O	-1.8%	-2.0%	>57	-0.6%
CCOC(=O)c1c(-c2ccccc2)c(C(C)=O)c(=O)n(C)c1C	7.9%	2.8%	>57	3.98µM*[single pt active]
CO/N=C(\C(=O)N[C@@H]1C(=O)N2C(C(=O)O)=C(COC(N)=O)CS[C@@H]12)c1ccco1	0.0794µM*	?	>57	0.0398µM*
COc1ccc(NC(=O)c2ccc(-c3ccc(-c4noc(C)n4)cc3C)cc2)cc1OCCN(C)C	-1.4%	15.8µM*	>57	161.0%
CC1CN(C(=O)Nc2ccc3snnc3c2)c2ccccc21 (stereo not drawn)	5.7%	?	>57	2µM*
COc1cccc(-c2nccc(NCCc3c[nH]c4ccc(OC)cc34)n2)c1	1.8%	12.6µM*	>57	-7.7%
O=c1c(O)c(-c2ccc(O)cc2)oc2ccc(O)cc12	-1.8%	-20.3%	i	15.8µM*[single pt active]
C/C=C\C1=C(CO)C(=O)[C@@H]2OC2C1=O (stereo partly drawn)	·	-0.4%[1.6 µM]	·	·
CCOC(=O)N1CCC(Nc2c(-c3ccc(C)c(C)c3)c(=O)c2=O)CC1	-0.6%	10.4%	>57	14.4%
CC1(C)[C@@H](O)CC[C@@]2(C)[C@H]1CC[C@]1(C)[C@H]2C(=O)C=C2[C@@H]3C[C@@](C)(C(=O)O)CC[C@]3(C)CC[C@@]21C	-4.7%	?	>57	-4.9%
O=C1C[C@H]2OCCC=C3CN4CC[C@@]56c7ccccc7N1[C@@H]5[C@H]2[C@H]3C[C@@H]46	3.0%	?	>57	-9.2%
CCOC(=O)N1CCN(c2c(NCCN3CCN(Cc4ccccc4)CC3)c(=O)c2=O)CC1	11.6%	-9.7%	>57	3.98µM*[single pt active]
CCN1C[C@@]2(C)CC[C@H](O)[C@@]34[C@@H]5C[C@H]6[C@H](O)[C@@H]5[C@](O)(C[C@@H]6OC)[C@H](C[C@@H]23)[C@H]14	-0.6%	?	>57	-7.4%
O=C(NC1CCCCCC1)C1CCN(S(=O)(=O)c2cccc3cccnc23)CC1	30.5%	-14.8%	>57	22.6%
Cc1ccc(O)c(C(=O)CC(=O)c2cccc(F)c2)c1	-0.9%	?	·	2.6%
CC(C)[C@H]1C(=O)C(C(N)=O)=C(O)[C@]2(O)C(=O)C3=C(O)c4c(O)ccc(N(C)C)c4C[C@H]3C[C@@H]12	-1.8%	-2.6%	>57	-9.0%
CCC1=C(C[C@H]2NCCc3cc(OC)c(OC)cc32)C[C@H]2c3ccccc3CCN2C1	-4.7%[5.75 µM]	-4.2%[8 µM]	>57	25.1%[5.75 µM]
Cc1c(NC(=O)CCCCCN2C(=O)C3C4C=CC(C4)C3C2=O)c(=O)n(-c2ccccc2)n1C (stereo not drawn)	10.9%	1.7%	>57	2.51µM*[single pt active]
Cc1ccc(S(=O)(=O)C2(C(=O)Nc3nccs3)CC2)cc1	12.0%	-5.0%	>57	3.98µM*[single pt active]
O=[N+]([O-])c1ccc(S(=O)(=O)Cc2ccccc2)c2nonc12	-3.6%[5.75 µM]	18.9%[8 µM]	·	-13.6%[5.75 µM]
O=C(c1ccc2c(=O)n(Cc3ccc4c(c3)OCO4)c(=S)[nH]c2c1)N1CCCCC1	11.4%	0.9%	>57	15.8µM*[single pt active]
CCOC(=O)C1=C(N)Oc2ccc(Br)cc2[C@@H]1[C@@H](C#N)C(=O)OCC	-0.3%	?	38.6*	0.5%
CCOC(=O)N1CCN(CC(=O)Nc2cc3c(cc2C(C)=O)OCO3)CC1	-0.2%	8.6%	>57	6.9%
COc1ccccc1NC(=O)C1(C)Cc2ccccc2C(=O)O1 (stereo not drawn)	7.3%	-0.8%	>57	3.98µM*[single pt active]
COc1cc(NC(=O)c2ccc(Cl)cc2)c(OC)cc1NC(=O)CN1CCOCC1	0.6%	12.6µM*	>57	123.4%
SMILES	AmpC inh det	Anthrax LT inh	SmPrx2 inh	AmpC inh no det
CO/N=C(/C(=O)N[C@@H]1C(=O)N2C(C(=O)O)=C(COC(N)=O)CS[C@H]12)c1ccco1	0.0251µM*	-6.3%	·	0.01µM*
CC1(NC[C@@H](O)COc2cccc3[nH]ccc23)CCC(C(C)(C)NC(=O)CBr)CC1 (stereo partly drawn)	-1.6%	2.9%	>57	-0.9%
COc1ccc2c(c[n+](C)c3c4cc5c(cc4ccc23)OCO5)c1OC	-3.0%	25.1µM*	>57	20.3%
CCOC(=O)c1ccc(NC2c3ccccc3C(=O)N2c2cccnc2)cc1 (stereo not drawn)	10.7%	-4.8%	>57	62.2%
COc1ccc(N2CCN(CCCNC(=O)C3CCCN(S(=O)(=O)c4cnc[nH]4)C3)CC2)cc1 (stereo not drawn)	12.0%	?	>57	3.98µM*[single pt active]
O=C(Cn1ncc2c(=O)oc3ccccc3c21)NCCN1CCN(c2ccccc2F)CC1	11.8%	-0.3%	>57	3.98µM*[single pt active]
CC(C)COC(=O)c1ccccc1C(=O)OCC(C)C	1.3%	?	·	-2.6%
COc1ccc(-c2cc([C@H](O)[C@@H]3CCCCN3)c3ccccc3n2)cc1	-6.6%[5.75 µM]	4.1%[8 µM]	>57	-8.4%[5.75 µM]
Brc1ccccc1-c1nnc(CSc2nncn2-c2ccccc2)o1	-4.5%	-1.4%	>57	11.4%
COc1cc2c(cc1OC)[C@]13CC[N@+]4(C)CC5=CCO[C@H]6CC(=O)N2[C@@H]1[C@@H]6[C@@H]5C[C@]34O	-1.8%[5.75 µM]	0.7%[8 µM]	>57	1.8%[5.75 µM]
CCc1ccc(NC2=NCC(=O)N2Cc2ccc3c(c2)OCO3)cc1	-0.4%	10µM*	>57	43.6%
N=C(N)SCc1ccc(Cl)c2ccccc12 (tested in a mixture with another compound)	-1.5%[5.75 µM]	?	>57	-9.8%[5.75 µM]
C[C@@]12CC[C@@H]3[C@H](CCC4=CC(=O)CC[C@]43C)[C@@H]1CC[C@@H]2C(=O)COS(=O)(=O)c1ccc(Br)cc1	-3.4%[5.75 µM]	-4.5%[8 µM]	>57	9.9%[5.75 µM]
CCOC(=O)N1CCN(c2c(NCCN3CCCCC3CC)c(=O)c2=O)CC1 (stereo not drawn)	13.4%	-8.6%	>57	3.98µM*[single pt active]
COc1ccc(NC(=O)Nc2nnc(N3CCCCC3C)s2)cc1OC (stereo not drawn)	18.5%	4.5%	·	3.98µM*[single pt active]
Cc1c(Cc2ccccc2)c(=O)oc2cc(OCc3nn[nH]n3)ccc12	-3.4%	?	>57	10µM*[single pt active]
CC(C)(C)OC(=O)N1CCC(C(N)=O)CC1	12.2%	-13.2%	>57	3.98µM*[single pt active]
CCCCCCCCCCCCCCCC(=O)NC[C@@H](COP(=O)([O-])OCC[N+](C)(C)C)OCC	-4.1%	?	?	200.9%
Oc1ccc2c3c1O[C@H]1c4c(c5ccccc5n4Cc4ccccc4)C[C@]4(O)[C@H](C2)N(CC2CC2)CC[C@@]314	-1.5%	25.1µM*	>57	34.9%
C[C@@H]1C[C@@H]2[C@H]3CCC4=CC(=O)C=C[C@]4(C)[C@]3(Cl)[C@@H](O)C[C@@]2(C)[C@@]1(O)C(=O)CO	-1.8%	-9.8%	>57	11.3%
Cc1cc(C)c(/C=C2/C(=O)Nc3ccccc32)[nH]1	-3.8%	-15.1%	>57	-1.5%
Cc1ccc2c(c1)c(-c1ccccc1)nc1nncn12	13.6%	?	>57	2.51µM*[single pt active]
COc1ccccc1C(c1nnnn1CCc1ccccc1)N1CCN(c2ccccc2)CC1 (stereo not drawn)	-0.7%	7.94µM*	>57	26.6%
C=C1C[C@@]23C[C@]1(O)CC[C@@H]2[C@]12C=C[C@@H](O)[C@@](C)(C(=O)O1)[C@@H]2[C@@H]3C(=O)O	-0.3%	?	>57	-8.0%
C[C@H](CN(C)C)C(C#N)(c1ccccc1)c1ccccc1	-2.2%[5.75 µM]	-0.4%[8 µM]	>57	15.0%[5.75 µM]
SMILES	AmpC inh det	Anthrax LT inh	SmPrx2 inh	AmpC inh no det
CO/N=C(\C(=O)N[C@@H]1C(=O)N2C(C(=O)O)=C(CSc3nc(=O)c(O)nn3C)CS[C@@H]12)c1csc(N)n1	12.6µM*	0.5%	>57	12.6µM*
CC[C@H](CO)NC(=O)[C@@H]1C=C2c3cccc4c3c(cn4C)C[C@@H]2N(C)C1	-1.1%	-2.1%	>57	13.1%
[O-][n+]1c(CN2CCCCC2)nc2cccc3c2c1-c1ccccc1-3	-3.3%[5.75 µM]	?	>57	-17.4%[5.75 µM]
CCc1ccc(N(CC(=O)NC2CCCCC2)S(=O)(=O)c2c(C)noc2C)cc1	11.9%	-24.2%	>57	3.98µM*[single pt active]
CC1=CC(=O)C2=C(C)CC[C@@H]3[C@H](OC(=O)[C@H]3C)[C@H]12	-1.4%	?	>57	8.5%
Nc1nc(Cl)nc2c1ncn2[C@@H]1O[C@@H](COP(=O)(O)OP(=O)(O)OP(=O)(O)O)[C@@H](O)[C@H]1O	-1.4%	8.7%	>57	-7.3%
